NPR1 antag: human Npr1 receptor antagonism | P16066 | HEK293 hNpr1 GloSensor cGMP, ANP-stimulated luminescence | Potency, µM (series often up to 46.3 µM), inactives show at the top dose activity change, negative = inhibition, usual class: inhibitors | 76,000 tested, 1.6% active; calls by dose curve; further: nearly all actives have a fitted effect of over 60% in size
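Compound pre-incubated 30 min at room temperature on GloSensor-loaded HEK293 cells stably carrying hNpr1 and the pGS-40F cGMP biosensor. Stimulation uses hNppA at 0.1 nM final; luminescence is taken at baseline and 20 min post-agonist.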
GPT2 inh: GPT2 alanine aminotransferase inhibition. Q8TD30. 100,000 tested, 0.25% active. Potency, µM (doses to about 57.7 µM), without a hit: top-dose activity change, negative = inhibition, hits mostly inhibitors. AID 1671188. Recombinant GPT2, coupled pyruvate oxidase/HRP Amplex Red fluorescence; further: nearly all actives have a fitted effect of over 60% in size
Target sequence (Q8TD30 whole entry, looked up): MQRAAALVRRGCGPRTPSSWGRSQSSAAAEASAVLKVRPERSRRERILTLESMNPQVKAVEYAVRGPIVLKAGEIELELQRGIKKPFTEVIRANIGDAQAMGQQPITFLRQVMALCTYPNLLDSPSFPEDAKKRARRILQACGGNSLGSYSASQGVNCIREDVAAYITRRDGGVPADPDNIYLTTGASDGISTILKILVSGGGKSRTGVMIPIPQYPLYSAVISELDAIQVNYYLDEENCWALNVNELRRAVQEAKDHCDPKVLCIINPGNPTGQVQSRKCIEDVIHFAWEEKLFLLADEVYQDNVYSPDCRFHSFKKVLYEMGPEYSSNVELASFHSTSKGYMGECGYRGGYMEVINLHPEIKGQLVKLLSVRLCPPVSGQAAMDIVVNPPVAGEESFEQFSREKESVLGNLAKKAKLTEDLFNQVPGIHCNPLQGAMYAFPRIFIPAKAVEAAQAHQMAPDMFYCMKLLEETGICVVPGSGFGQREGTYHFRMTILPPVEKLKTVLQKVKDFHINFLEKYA
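Fluorescence read-out: pyruvate from GPT2 turnover coupled to pyruvate oxidase, HRP and Amplex Red (0.2mM ThPP, 0.2U/mL PO and HRP, 50uM Amplex final). Substrates 250uM a-KG, 2mM L-alanine; enzyme 10ng/uL; 30 min RT.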
HEK cytotox: HEK 293 cell cytotoxicity; HEK 293 viability, ATP luminescence (CellTiter-Glo), 48-72 h; Potency, µM (titrated, usually from 115 µM), for the others: top-dose activity change, negative = cytotoxicity, hits mostly inhibitors; 94,000 tested, 6.6% active; further: nearly all actives have a fitted effect of over 60% in size
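ATP-coupled CellTiter-Glo luminescence served as viability read-out, recorded 10 min after reagent addition at room temperature. HEK 293 cells, 250 cells/well, had been incubated with pintool-transferred compound for 48 or 72 hr at 37 degree Celsius.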
3T3 cytotox: cytotoxic compounds in NIH 3T3 cells | NIH 3T3 viability, CellTiter-Glo ATP luminescence, 48-72 h | Potency, µM (doses to about 96.7 µM), without a hit: top-dose activity change, negative = cytotoxicity, most hits filed as inhibitors | 94,000 tested, 4.3% active | AID 1345082; further: nearly all actives have a fitted effect of over 55% in size
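Cytotoxicity was measured by CellTiter-Glo ATP luminescence after 48 or 72 h compound exposure at 37 °C. Mouse NIH 3T3 fibroblasts were seeded at 400 cells/well and dosed by 23 nL pin transfer.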
FLuc inh: inhibitors of firefly (Photinus pyralis) luciferase | purified P. pyralis luciferase, luminescence, biochemical | 76,000 tested, 2.5% active | Potency, µM (titrated, usually from 115 µM), usual class: inhibitors | AID 1347043 | P08659; further: nearly all actives have a fitted effect of over 65% in size
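Purified 10nM P. pyralis luciferase with 10uM D-luciferin and 10uM ATP in 50mM Tris acetate pH 7.5, 10mM Mg acetate, 0.01% Tween-20, 0.05% BSA. qHTS titration; luminescence read by CCD imager.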
Numbers without * were called inactive; i = inactive; ? = inconclusive; . = no result given; [ ] = remark or other dose. In the library only some 10% were active in any assay of this set; here they are far more common. Unless noted, the call rests on the fitted dose curve; in most records, active means well fitted curve in the direction sought with a large enough effect; inconclusive means small, poorly fitted or top-dose-only effect, or another doubt; inactive means no such curve, though single readings can be large; an effect the other way counts as inactive or inconclusive. On the % scale 0 is the no-effect control and ±100 the full control effect; potency means the concentration at half of the fitted maximal effect.

SMILES	NPR1 antag	GPT2 inh	HEK cytotox	3T3 cytotox	FLuc inh
COc1ccc(C)nc1-c1cnc2ccccc2c1	1.6%	-28.2%[11.5 µM]	3.4%	-2.0%	i
Cc1cccc(S(=O)(=O)N2CCCC(Cn3c(C)nc4cccnc43)C2)c1 (stereo not drawn)	-25.4%	-2.7%	?	?	i
COc1ccc(Cn2c(=O)c(C(=O)NC(C)C)nc3cccnc32)cc1	.	-9.9%	-11.8%	-26.9%	.
Cc1ccccc1CN1CCc2nc(C(=O)NCCOc3ccccc3)oc2CC1	-25.0%[70.6 µM]	-13.7%[88.5 µM]	?	?	i
O=C(Nc1ccc([C@@H](O)[C@H]2COCC(=O)N2Cc2ccc(F)cc2)cc1)c1ccnc(Cl)c1	?	-3.7%	?	?	i
COC(=O)c1ccc2nc(C[C@@H]3C[C@@H](C(C)C)[C@H](CNC(=O)c4cccnc4)C=C3C)[nH]c2c1	-4.8%	3.2%	?	?	i
Cc1ccc(Nc2ccnc(N3CCC(NC(=O)c4cccc(Cl)c4)CC3)n2)cc1	.	i	?	39.8µM*	.
CC1=C[C@@H](CN2CCC(CO)CC2)[C@H](C(C)C)C[C@H]1Cc1nnc(-c2ccncc2)o1	4.3%[70.6 µM]	-11.0%[88.5 µM]	-21.2%[172 µM]	-25.7%[138 µM]	i
COCCNC(=O)c1nc2c(o1)CCN(Cc1cccc(F)c1F)CC2	-0.2%[70.6 µM]	-21.1%[88.5 µM]	-45.4%[172 µM]	?	i
COc1ccc(C2Cn3nnc(C(=O)N4CCN(C(=O)c5ccccc5)CC4)c3CO2)cc1 (stereo not drawn)	-28.1%	i	?	-13.1%	i
COc1cccc(-c2ccc(CN3CCCC(NC(=O)C(C)C)C3)cc2)c1 (stereo not drawn)	.	4.3%	39.8µM*	?	.
CN1CCC(N2CC[C@H](c3nc4ccccc4[nH]3)C2)CC1	4.1%[70.6 µM]	i	-14.3%[230 µM]	-22.3%[230 µM]	70.8µM*
CC(C)CCN1CCC(N2CCN(C(=O)C3CC3)CC2)C1=O (stereo not drawn)	3.9%	-2.2%	?	-10.1%	i
c1ccc(CCCNc2ncncc2-c2nc(-c3ccccc3)no2)cc1	3.9%	i	i	-10.3%	i
Cc1cccc(NC(=O)Cn2cccc2-c2nc(-c3ccc4c(c3)OCO4)no2)c1	-3.9%	-8.8%	-5.8%	0.2%	i
Cc1ccccc1NC(=O)Cn1c(C)cc2nc3n(c(=O)c21)CCCCC3	0.2%	2.5%	-9.6%	-8.6%	i
CC(C)C[C@@H]1N[C@H](C(=O)NC2CCC2)Cc2cn(Cc3ccncc3)c3cccc1c23	?	-13.8%[88.5 µM]	?	79.4µM*	i
COc1ccc(C(=O)N2CCCC(n3cc(-c4nc(-c5ccccc5)no4)nn3)C2)cc1 (stereo not drawn)	?	-9.6%	28.2µM*	?	?
COc1ccccc1CNC(=O)C1CCN(C(=O)c2nnn3c2COC(c2ccc(C)cc2)C3)CC1 (stereo not drawn)	-2.4%	i	-18.4%	-17.5%	17.8µM*
COCCN1Cc2ccc(NCC(C)C)nc2C(C)(C(=O)Nc2cccc(F)c2)C1 (stereo not drawn)	-12.5%[70.6 µM]	3.3%[88.5 µM]	44.7µM*	25.1µM*	i
OCCC1CN(c2ccc(-c3nc(CCCc4ccccc4)no3)cn2)CCO1 (stereo not drawn)	?	-14.2%[11.5 µM]	50.1µM*	?	i
Cc1cccc(S(=O)(=O)N2CCCC(Cn3c(C4CC4)nc4cccnc43)C2)c1 (stereo not drawn)	-14.9%	i	35.5µM*	?	i
COc1ccccc1NC(=O)Nc1cccc(-c2nnc3n2CCCC3)c1	-0.4%	-5.0%	?	?	?
COc1ccc(-c2nn(-c3ccccc3C)cc2CN2CCCN(C)CC2)cc1F	5.5%	-11.8%	?	?	i
COc1ccc(C)cc1NC(=O)N1C[C@@H](F)C[C@H]1C(=O)N1CCCCC1	-13.5%	4.4%	1.1%	35.5µM*	i
SMILES	NPR1 antag	GPT2 inh	HEK cytotox	3T3 cytotox	FLuc inh
COc1cccc(-c2cc(C3CCN(C(=O)Nc4ccc(F)cc4F)CC3)[nH]n2)c1	-14.6%	-2.3%	?	?	i
CN(C)C[C@@H]1CN(C)C[C@H]1NC(=O)NCc1ccc(OC(F)(F)F)cc1	9.5%	0.4%	?	?	i
O=C1CCN(S(=O)(=O)c2ccc3c(c2)CCC3)CCCC(c2nc(-c3cccnc3)no2)CCN1 (stereo not drawn)	2.7%	-11.0%	35.5µM*	?	i
O=C1NCc2ccccc2CC12CCN(Cc1ccncc1)CC2	.	1.1%	i	-1.3%	.
Cc1ccccc1CN1CCc2ncc(C(=O)NCCC(C)C)n2CC1	-2.7%[70.6 µM]	-9.0%[88.5 µM]	?	?	i
COCCN1C(=O)c2cccn2CC1CNC(=O)c1ccc(C)nc1 (stereo not drawn)	-1.2%	i	3.6%	i	i
Cc1noc2c(NC(C)C)cc(-c3ccccc3)nc12	0.8%[70.6 µM]	1.1%[88.5 µM]	?	?	i
CCCC1CN(Cc2cccs2)C(=O)c2cccnc2O1 (stereo not drawn)	.	.	?	-24.0%	.
O=C(Nc1cnc(-c2cccnc2)nc1)C1CCCC1	-11.4%	i	4.4%	-6.0%	31.6µM*
CC(C)c1cccc(NC(=O)c2ccc(CN3C(=O)NC4(CCOCC4)C3=O)cc2)c1	11.2µM*	i	?	-15.1%	39.8µM*
Cc1cccc(NC(=O)c2ccc(CN3C(=O)NC4(CCOCC4)C3=O)cc2)c1	-25.0%	i	?	-4.4%	?
COc1ccc(C(=O)NC2CCN(c3cc(-c4ccc(OC)cc4)[nH]n3)C2)cc1 (stereo not drawn)	-12.2%	-24.1%	-29.5%	-25.4%	i
Cn1c2c(c3cc(F)ccc31)CN(C(=O)Nc1cccc(F)c1)CC2	-14.7%	-0.4%	44.7µM*	22.4µM*	?
CCOc1cccc(-c2noc(-c3ncn4c3COC(c3ccc(OC)cc3)C4)n2)c1 (stereo not drawn)	-2.6%	1.9%	22.4µM*	22.4µM*	i
COc1cccc(-c2nc(-c3c(C)noc3C)cc3cc(C)oc23)c1	3.4%[70.6 µM]	-5.9%[88.5 µM]	?	?	i
COc1ccc(-c2cc3c(ccn3C)c(C(=O)NCc3cccnc3)n2)cc1OC	-4.0%[70.6 µM]	-6.5%[88.5 µM]	?	?	?
COc1ccc(Nc2ccnc(N3CCC(NC(=O)c4ccccc4Cl)CC3)n2)cc1	.	i	39.8µM*	?	.
O=C(Cc1cccc(F)c1)N1CCOCC12CCN(Cc1ccccc1)CC2	-0.9%[70.6 µM]	-12.5%[88.5 µM]	?	100µM*	i
COc1ccc(C2Cn3cnc(-c4nc(-c5cccs5)no4)c3CO2)cc1 (stereo not drawn)	?	-11.3%	?	?	25.1µM*
FC(F)(F)c1ccc2nc([C@H]3CCN(C4CCCCC4)C3)[nH]c2c1	-1.6%[70.6 µM]	i	?	89.1µM*	56.2µM*
O=C(CN1C(=O)NC(c2ccccc2Cl)C2=C1COC2=O)Nc1cccc(F)c1 (stereo not drawn)	-17.3%	-4.6%	?	-28.2%	?
CC(NC(=O)C1CCN(C(=O)c2ncn3c2COC(c2ccc(F)cc2)C3)CC1)c1ccc(F)cc1 (stereo not drawn)	3.9%	i	9.7%	i	i
O=C(Nc1ccc2c(N3CCCC3)ncnc2c1)c1ccccc1Br	-13.8%	3.0%	8.91µM*	?	i

Source: PubChem
